# Source: publication PMC7862700, “An all-to-all approach to the identification of sequence-specific readers for epigenetic DNA modifications on cytosine”
# Key:
# Test in all cases: DAPPL (digital affinity profiling via proximity ligation, sequencing); 10 mM Tris-HCl pH 7.5, 50 mM NaCl, 1 mM DTT, 4% glycerol, room temperature, 30 min; GST-TFs on glutathione beads, 16-mer random dsDNA library, 0.1% formaldehyde crosslink after washing; high values mean tight binding
# FLI1 = target: T1, FLI1 (Homo sapiens, UniProt Q01543 1-452); conditions: protein: recombinant; tags: N-terminal GST; dsDNA, one strand shown
# T1 sequence: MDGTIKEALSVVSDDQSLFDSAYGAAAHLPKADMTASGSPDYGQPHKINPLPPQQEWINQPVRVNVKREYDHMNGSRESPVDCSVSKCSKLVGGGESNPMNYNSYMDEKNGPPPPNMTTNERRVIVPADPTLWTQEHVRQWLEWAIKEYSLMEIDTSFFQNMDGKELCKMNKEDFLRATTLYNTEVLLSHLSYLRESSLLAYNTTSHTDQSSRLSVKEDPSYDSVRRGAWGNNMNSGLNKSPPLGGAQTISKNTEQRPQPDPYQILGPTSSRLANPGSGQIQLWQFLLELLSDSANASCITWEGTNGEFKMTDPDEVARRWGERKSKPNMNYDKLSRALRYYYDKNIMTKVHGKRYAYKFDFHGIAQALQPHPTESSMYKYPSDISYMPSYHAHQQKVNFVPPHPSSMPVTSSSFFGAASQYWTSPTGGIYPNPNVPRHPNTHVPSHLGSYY
# Outline: (§1)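 A tag-only sample was pooled with DNA-barcoded human transcription factors that had been expressed in yeast as GST fusions and captured on glutathione beads. The pools were incubated for 30 min at room temperature with 200 nmole of a random double-stranded 16-mer DNA library in Tris/NaCl/DTT/glycerol buffer, then washed, crosslinked with 0.1% formaldehyde, proximity-ligated (BsaI/T4 ligase, 1 h, 37 °C), PCR-amplified and sequenced on an Illumina NextSeq500. Binding signal is each hexamer's read frequency for a factor divided by its frequency for the tag-only sample.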
# GABPA = target: T2, GABPA (Homo sapiens, UniProt Q06546 1-454); conditions: protein: recombinant; tags: N-terminal GST; dsDNA, one strand shown
# T2 sequence: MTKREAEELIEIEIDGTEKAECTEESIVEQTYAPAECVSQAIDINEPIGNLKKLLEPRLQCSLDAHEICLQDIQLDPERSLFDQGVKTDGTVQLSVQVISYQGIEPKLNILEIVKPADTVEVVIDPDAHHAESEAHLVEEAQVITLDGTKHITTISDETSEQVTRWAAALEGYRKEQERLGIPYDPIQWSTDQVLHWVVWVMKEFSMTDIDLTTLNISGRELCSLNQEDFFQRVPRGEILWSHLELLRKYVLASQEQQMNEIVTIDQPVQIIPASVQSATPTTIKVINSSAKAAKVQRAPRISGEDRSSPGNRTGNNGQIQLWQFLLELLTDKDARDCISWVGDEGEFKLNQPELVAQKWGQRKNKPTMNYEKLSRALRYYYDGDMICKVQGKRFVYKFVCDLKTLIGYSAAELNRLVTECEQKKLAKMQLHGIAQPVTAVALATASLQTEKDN
# Outline: as §1
# ERG = target: T3, ERG (Homo sapiens, UniProt P11308 1-479); conditions: protein: recombinant; tags: N-terminal GST; dsDNA, one strand shown
# T3 sequence: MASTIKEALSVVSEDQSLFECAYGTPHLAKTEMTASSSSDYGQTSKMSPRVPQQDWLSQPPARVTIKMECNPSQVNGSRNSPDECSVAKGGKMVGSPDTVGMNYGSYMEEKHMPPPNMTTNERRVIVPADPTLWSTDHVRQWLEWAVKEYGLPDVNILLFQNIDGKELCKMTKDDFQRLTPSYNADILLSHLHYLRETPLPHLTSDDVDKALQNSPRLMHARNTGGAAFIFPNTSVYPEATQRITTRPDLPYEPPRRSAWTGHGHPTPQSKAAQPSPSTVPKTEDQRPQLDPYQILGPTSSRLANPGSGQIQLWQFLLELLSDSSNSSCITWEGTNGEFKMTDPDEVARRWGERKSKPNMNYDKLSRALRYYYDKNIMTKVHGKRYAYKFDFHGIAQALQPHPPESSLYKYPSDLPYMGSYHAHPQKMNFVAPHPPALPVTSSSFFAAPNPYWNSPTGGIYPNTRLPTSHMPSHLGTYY
# Outline: as §1
# ELF1 = ELF1 (Homo sapiens, UniProt P32519 1-619); conditions: protein: recombinant; tags: N-terminal GST; dsDNA, one strand shown
# Outline: as §1
# EHF = target: T4, EHF (Homo sapiens, UniProt Q9NZC4 1-300); conditions: protein: recombinant; tags: N-terminal GST; dsDNA, one strand shown
# T4 sequence: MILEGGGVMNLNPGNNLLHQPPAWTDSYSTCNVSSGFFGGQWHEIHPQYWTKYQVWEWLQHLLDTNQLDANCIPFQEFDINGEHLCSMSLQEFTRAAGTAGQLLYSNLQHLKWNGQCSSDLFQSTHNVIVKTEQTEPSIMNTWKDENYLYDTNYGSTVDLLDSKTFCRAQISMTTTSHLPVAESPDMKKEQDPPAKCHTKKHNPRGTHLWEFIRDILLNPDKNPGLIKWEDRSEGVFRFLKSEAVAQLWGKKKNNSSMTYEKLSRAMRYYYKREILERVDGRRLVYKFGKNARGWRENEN
# Outline: as §1
# SPI1 = SPI1 (Homo sapiens, UniProt P17947 1-270); conditions: protein: recombinant; tags: N-terminal GST; dsDNA, one strand shown
# Outline: as §1
# ELK3 = target: T5, ELK3 (Homo sapiens, UniProt P41970 1-407); conditions: protein: recombinant; tags: N-terminal GST; dsDNA, one strand shown
# T5 sequence: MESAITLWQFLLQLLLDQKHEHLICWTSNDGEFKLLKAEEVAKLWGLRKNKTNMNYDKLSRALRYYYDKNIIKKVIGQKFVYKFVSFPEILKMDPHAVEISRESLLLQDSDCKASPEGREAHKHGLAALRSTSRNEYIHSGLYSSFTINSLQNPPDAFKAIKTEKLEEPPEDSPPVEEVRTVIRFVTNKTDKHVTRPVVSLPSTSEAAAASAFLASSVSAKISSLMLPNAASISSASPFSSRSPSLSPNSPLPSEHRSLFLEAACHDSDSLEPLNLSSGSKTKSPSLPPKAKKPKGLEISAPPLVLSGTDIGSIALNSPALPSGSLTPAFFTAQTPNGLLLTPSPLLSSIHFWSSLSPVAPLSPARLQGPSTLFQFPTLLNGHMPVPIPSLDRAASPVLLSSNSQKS
# Outline: as §1
# ETV5 = ETV5 (Homo sapiens, UniProt P41161 1-510); conditions: protein: recombinant; tags: N-terminal GST; dsDNA, one strand shown
# Outline: as §1
# HSF1 = HSF1 (Homo sapiens, UniProt Q00613 1-529); conditions: protein: recombinant; tags: N-terminal GST; chain copies: 3; dsDNA, one strand shown
# Outline: as §1
# SPIC = target: T6, SPIC (Homo sapiens, UniProt Q8N5J4 1-248); conditions: protein: recombinant; tags: N-terminal GST; dsDNA, one strand shown
# T6 sequence: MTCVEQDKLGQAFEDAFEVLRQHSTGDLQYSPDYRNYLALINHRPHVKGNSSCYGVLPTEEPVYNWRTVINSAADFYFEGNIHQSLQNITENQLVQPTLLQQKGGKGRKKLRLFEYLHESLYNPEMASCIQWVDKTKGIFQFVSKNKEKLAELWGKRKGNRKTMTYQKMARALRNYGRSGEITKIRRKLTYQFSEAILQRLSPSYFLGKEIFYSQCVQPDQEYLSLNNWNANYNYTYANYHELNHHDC
# Outline: as §1
# ETV2 = target: T7, ETV2 (Homo sapiens, UniProt O00321 1-342); conditions: protein: recombinant; tags: N-terminal GST; dsDNA, one strand shown
# T7 sequence: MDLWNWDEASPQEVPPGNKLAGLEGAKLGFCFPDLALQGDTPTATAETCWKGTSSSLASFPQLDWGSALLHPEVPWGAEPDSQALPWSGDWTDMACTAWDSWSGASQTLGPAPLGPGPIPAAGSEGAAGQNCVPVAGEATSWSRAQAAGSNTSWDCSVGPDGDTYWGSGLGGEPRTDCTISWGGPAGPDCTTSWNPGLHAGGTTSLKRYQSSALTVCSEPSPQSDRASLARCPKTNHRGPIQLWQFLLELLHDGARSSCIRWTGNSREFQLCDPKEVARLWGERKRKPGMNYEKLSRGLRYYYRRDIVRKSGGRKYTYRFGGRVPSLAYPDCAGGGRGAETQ
# Outline: as §1
# ELF3 = target: T8, ELF3 (Homo sapiens, UniProt P78545 1-371); conditions: protein: recombinant; tags: N-terminal GST; dsDNA, one strand shown
# T8 sequence: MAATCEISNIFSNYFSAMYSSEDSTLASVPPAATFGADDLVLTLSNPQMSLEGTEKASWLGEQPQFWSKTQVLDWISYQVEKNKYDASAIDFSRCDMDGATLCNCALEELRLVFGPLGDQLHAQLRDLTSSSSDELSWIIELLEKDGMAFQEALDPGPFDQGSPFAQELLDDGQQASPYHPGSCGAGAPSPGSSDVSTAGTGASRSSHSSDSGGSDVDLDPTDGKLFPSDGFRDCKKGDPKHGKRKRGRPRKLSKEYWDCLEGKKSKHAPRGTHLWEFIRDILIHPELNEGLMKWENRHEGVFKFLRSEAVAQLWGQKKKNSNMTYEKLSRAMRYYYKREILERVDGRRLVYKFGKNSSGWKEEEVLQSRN
# Outline: as §1
# CRX = CRX (Homo sapiens, UniProt O43186 1-299); conditions: protein: recombinant; tags: N-terminal GST; dsDNA, one strand shown
# Outline: as §1
# ETV1 = ETV1 (Homo sapiens, UniProt P50549 1-477); conditions: protein: recombinant; tags: N-terminal GST; dsDNA, one strand shown
# Outline: as §1
# Chain of CRX (O43186 whole entry): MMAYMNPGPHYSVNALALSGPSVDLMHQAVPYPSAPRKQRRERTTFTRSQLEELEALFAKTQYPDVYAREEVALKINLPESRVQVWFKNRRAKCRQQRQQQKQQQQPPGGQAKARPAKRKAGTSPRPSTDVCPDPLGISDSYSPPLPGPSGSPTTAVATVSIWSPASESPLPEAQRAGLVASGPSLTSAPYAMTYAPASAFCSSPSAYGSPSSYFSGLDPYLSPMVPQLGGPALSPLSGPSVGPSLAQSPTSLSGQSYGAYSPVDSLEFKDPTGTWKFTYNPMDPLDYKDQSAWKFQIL
# Chain of ETV5 (P41161 whole entry): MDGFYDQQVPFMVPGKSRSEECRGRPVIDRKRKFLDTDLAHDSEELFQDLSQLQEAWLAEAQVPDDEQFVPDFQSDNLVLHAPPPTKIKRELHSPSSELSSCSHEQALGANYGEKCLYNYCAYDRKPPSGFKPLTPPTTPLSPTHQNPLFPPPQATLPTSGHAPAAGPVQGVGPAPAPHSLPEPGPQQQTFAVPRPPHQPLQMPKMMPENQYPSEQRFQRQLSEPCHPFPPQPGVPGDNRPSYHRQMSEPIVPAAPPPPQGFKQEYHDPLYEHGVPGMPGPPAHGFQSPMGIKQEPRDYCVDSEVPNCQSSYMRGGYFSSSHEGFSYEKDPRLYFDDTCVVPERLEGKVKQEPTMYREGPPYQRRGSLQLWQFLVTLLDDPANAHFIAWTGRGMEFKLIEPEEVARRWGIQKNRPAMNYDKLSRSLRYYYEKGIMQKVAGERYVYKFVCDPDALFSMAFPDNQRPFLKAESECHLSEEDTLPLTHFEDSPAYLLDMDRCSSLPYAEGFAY
# Chain of ETV1 (P50549 whole entry): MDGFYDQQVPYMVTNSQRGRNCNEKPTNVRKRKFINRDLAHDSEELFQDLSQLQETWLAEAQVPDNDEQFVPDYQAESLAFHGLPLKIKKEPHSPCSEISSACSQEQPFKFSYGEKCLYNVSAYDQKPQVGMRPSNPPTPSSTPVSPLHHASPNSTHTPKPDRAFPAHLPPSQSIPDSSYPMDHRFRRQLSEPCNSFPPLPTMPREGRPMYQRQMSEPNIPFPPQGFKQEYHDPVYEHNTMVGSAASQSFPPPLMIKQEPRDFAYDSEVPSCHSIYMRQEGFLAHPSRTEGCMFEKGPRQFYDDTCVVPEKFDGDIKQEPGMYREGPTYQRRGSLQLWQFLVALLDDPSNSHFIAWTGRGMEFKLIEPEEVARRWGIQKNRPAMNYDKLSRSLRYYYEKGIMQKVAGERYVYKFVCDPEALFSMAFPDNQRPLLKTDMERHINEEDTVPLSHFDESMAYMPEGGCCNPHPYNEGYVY
# Chain of HSF1 (Q00613 whole entry): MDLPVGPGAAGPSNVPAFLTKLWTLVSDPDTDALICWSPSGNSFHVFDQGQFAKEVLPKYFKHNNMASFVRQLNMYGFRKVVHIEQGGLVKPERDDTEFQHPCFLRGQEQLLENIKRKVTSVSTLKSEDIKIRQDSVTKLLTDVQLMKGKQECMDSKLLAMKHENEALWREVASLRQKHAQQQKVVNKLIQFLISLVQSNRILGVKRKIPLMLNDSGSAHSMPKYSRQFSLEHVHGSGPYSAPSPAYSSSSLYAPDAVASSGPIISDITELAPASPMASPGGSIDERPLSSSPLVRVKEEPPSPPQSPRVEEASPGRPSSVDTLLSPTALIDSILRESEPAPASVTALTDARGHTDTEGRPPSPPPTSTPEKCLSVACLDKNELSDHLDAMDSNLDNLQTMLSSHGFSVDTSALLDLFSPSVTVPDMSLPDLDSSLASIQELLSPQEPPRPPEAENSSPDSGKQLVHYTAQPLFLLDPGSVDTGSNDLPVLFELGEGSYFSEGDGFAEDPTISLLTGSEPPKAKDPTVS
# Chain of ELF1 (P32519 whole entry): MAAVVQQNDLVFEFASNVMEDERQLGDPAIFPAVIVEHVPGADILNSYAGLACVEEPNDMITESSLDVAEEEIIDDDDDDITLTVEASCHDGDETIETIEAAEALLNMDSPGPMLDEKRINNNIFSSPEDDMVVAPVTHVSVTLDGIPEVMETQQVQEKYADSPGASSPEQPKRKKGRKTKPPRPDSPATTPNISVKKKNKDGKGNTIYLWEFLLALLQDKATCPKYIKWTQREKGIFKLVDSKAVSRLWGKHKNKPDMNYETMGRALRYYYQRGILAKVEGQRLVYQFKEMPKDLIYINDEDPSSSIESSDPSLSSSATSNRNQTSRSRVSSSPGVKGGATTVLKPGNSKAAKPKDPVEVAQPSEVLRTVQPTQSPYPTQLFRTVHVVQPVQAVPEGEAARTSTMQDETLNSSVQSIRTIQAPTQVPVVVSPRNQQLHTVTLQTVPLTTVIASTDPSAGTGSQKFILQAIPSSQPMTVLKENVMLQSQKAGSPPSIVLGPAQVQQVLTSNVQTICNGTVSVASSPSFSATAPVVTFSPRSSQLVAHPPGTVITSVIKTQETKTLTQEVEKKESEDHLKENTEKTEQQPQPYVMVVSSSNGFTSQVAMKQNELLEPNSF
sequence,measurement,setting,value
TAAGCG,binding signal,FLI1,"1.05 fold enrichment (6-mer frequency, TF over GST control)"
same,binding signal,GABPA,"1.01 fold enrichment (6-mer frequency, TF over GST control)"
same,binding signal,ERG,"1.02 fold enrichment (6-mer frequency, TF over GST control)"
same,binding signal,ELF1,"1.02 fold enrichment (6-mer frequency, TF over GST control)"
same,binding signal,EHF,"1.02 fold enrichment (6-mer frequency, TF over GST control)"
same,binding signal,SPI1,"1.03 fold enrichment (6-mer frequency, TF over GST control)"
same,binding signal,ELK3,"1.01 fold enrichment (6-mer frequency, TF over GST control)"
same,binding signal,ETV5,"1.02 fold enrichment (6-mer frequency, TF over GST control)"
same,binding signal,HSF1,"1.34 fold enrichment (6-mer frequency, TF over GST control)"
same,binding signal,SPIC,"1.04 fold enrichment (6-mer frequency, TF over GST control)"
same,binding signal,ETV2,"1.05 fold enrichment (6-mer frequency, TF over GST control)"
same,binding signal,ELF3,"1.19 fold enrichment (6-mer frequency, TF over GST control)"
same,binding signal,CRX,"1.86 fold enrichment (6-mer frequency, TF over GST control)"
same,binding signal,ETV1,"1 fold enrichment (6-mer frequency, TF over GST control)"
